Sampled rows, rich in hits. Any-hit rate of the full collection: about 3.1%.
Mcl1 Noxa PPI – Mcl-1/Noxa binding inhibitors, primary screen, biochemical, TR-FRET, 1536-well | inhibition, % at 21.7 µM | TR-FRET Mcl-1/Noxa peptide binding, 2 h | Induced myeloid leukemia cell differentiation protein Mcl-1 (Homo sapiens), Q07820 | 220,000 compounds, 1.5% hits;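 active = compounds that cut the protein-peptide binding signal by more than 50% relative to plate controls in a single-dose test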;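 note: His-tagged Mcl-1 with rhodamine Noxa BH3 peptide and terbium anti-His antibody; 0% = Mcl-1 plus Noxa peptide wells and 100% = peptide-only wells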
14-3-3 Bad inh – inhibitors of 14-3-3 zeta/Bad binding, primary screen, biochemical, TR-FRET, bovine 14-3-3 zeta | TR-FRET 14-3-3zeta/Dy647-pBad peptide displacement, 1 h | inhibition, % at 21.7 µM | 220,000 compounds, 0.71% hits;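 active = inhibition above about 70%, limit read from the data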;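 note: 0% = full 14-3-3 plus peptide FRET controls and 100% = background without 14-3-3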
Target sequence (P63103 whole entry, looked up): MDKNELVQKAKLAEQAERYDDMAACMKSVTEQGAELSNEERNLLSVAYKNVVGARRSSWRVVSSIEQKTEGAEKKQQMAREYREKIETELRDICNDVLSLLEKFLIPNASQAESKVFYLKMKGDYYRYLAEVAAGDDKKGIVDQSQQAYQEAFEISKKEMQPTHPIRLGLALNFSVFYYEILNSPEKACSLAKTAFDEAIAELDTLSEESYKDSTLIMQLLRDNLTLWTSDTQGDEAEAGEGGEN
Mcl-1 Bim block – inhibitors of Bim peptide binding to Mcl-1, primary screen, biochemical, bead-based flow cytometry, multiplex | inhibition, % at 10 µM | AID 1009, 2008 | Bim peptide-Mcl-1 binding | 190,000 compounds, 0.1% hits | Induced myeloid leukemia cell differentiation protein Mcl-1 (Homo sapiens), Q07820; in the data active = inhibition above about 40%;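 note: 0% = no compound tracer wells and 100% = peptide blocker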
p47phox inh – p47phox/p22phox peptide binding inhibitors, primary screen, biochemical, uHTS, NADPH oxidase regulatory subunit; Neutrophil cytosol factor 1 (Homo sapiens), P14598; fluorescence polarization, 2 h; inhibition, % at 24.7 µM; 220,000 compounds, 0.53% hits; AID 1274, 2008;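 active = inhibition above about 30%, limit read from the data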;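 note: 0% = p47phox with labelled peptide and 100% = labelled peptide alone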
Target sequence (P14598 whole entry, looked up): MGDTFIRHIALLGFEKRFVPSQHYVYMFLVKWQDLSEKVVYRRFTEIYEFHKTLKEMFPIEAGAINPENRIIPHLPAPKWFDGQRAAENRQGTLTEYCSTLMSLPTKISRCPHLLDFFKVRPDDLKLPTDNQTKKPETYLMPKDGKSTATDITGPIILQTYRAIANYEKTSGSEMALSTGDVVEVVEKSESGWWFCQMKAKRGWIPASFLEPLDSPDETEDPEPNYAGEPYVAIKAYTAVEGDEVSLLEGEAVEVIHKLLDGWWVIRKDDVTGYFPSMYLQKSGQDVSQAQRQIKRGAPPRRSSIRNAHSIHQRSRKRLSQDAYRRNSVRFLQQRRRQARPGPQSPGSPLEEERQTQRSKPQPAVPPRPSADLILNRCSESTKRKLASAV
Mcl1 Bid PPI – Mcl-1/Bid binding inhibitors, primary screen, biochemical, TR-FRET, 1536-well; Induced myeloid leukemia cell differentiation protein Mcl-1 (Homo sapiens), Q07820; TR-FRET Mcl-1/Bid-Dy647 peptide binding; inhibition, % at 21.7 µM; 220,000 compounds, 0.97% hits; AID 1021, 2008;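 active = compounds that cut the binding signal by more than half at the single screening dose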;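 note: His-tagged Mcl-1 with europium anti-His antibody binding Bid BH3 peptide; 0% = Mcl-1 plus peptide wells and 100% = peptide-only wells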
Active calls of the source: *; [ ] = remark or other dose.

What do the screens show for `O=C(CC1S/C(=N/N=C/c2c[nH]c3ccccc23)NC1=O)Nc1ccccc1` (stereo not drawn)?
Mcl1 Noxa PPI: 61*; 14-3-3 Bad inh: -8; Mcl-1 Bim block: -3; p47phox inh: 6; Mcl1 Bid PPI: 56*

How did CCN(CC)c1ccc(C(=O)N/N=C(\C)c2ccc(OC)c(OC)c2)cc1 do in these assays?
Mcl1 Noxa PPI: 9; 14-3-3 Bad inh: -4; Mcl-1 Bim block: -2; p47phox inh: -2; Mcl1 Bid PPI: -11

Results for CCCC(C(=O)OCC)P(=O)(c1ccccc1)c1ccccc1 (stereo not drawn) ?
Mcl1 Noxa PPI: -10; 14-3-3 Bad inh: 84*; Mcl-1 Bim block: 0; p47phox inh: -7; Mcl1 Bid PPI: -20

Results for COc1ccccc1CNC(=O)/C=C/c1ccc(Br)o1 ?
Mcl1 Noxa PPI: 70*; 14-3-3 Bad inh: 9; Mcl-1 Bim block: 3; p47phox inh: -6; Mcl1 Bid PPI: 23

How did CC(/C=N/n1c(-c2ccc(Cl)cc2)n[nH]c1=S)=C\c1ccco1 do in these assays?
Mcl1 Noxa PPI: 64*; 14-3-3 Bad inh: 0; Mcl-1 Bim block: -3; p47phox inh: -1; Mcl1 Bid PPI: 24

What do the screens show for `CCc1c(C)sc(NC(=O)OC)c1C(N)=O`?
Mcl1 Noxa PPI: -1; 14-3-3 Bad inh: -7; Mcl-1 Bim block: -4; p47phox inh: -7; Mcl1 Bid PPI: -10

What do the screens show for `CC(=O)c1ccc(Nc2ncnc3c2oc2ccccc23)cc1`?
Mcl1 Noxa PPI: 30; 14-3-3 Bad inh: 72*; Mcl-1 Bim block: -3; p47phox inh: -5; Mcl1 Bid PPI: 21

Results for Cc1ccc(N2C(=O)N(Cc3ccccc3C)c3ccccc3S2(=O)=O)cc1 ?
Mcl1 Noxa PPI: 18; 14-3-3 Bad inh: 0; Mcl-1 Bim block: -4; p47phox inh: -3; Mcl1 Bid PPI: 10

How did COc1ccc(CN(C(=O)c2cc(=O)c3cc(C)cc(C)c3o2)C2CCS(=O)(=O)C2)cc1 (stereo not drawn) do in these assays?
Mcl1 Noxa PPI: -5; 14-3-3 Bad inh: -4; p47phox inh: 1; Mcl1 Bid PPI: 8

What do the screens show for `O=C(O)CCC(=O)NNC(=O)c1cccs1`?
Mcl1 Noxa PPI: 0; 14-3-3 Bad inh: -6; Mcl-1 Bim block: 0; p47phox inh: 1; Mcl1 Bid PPI: -15

Results for CCn1c2ccccc2c2cc(/C(C)=N/O)ccc21 ?
Mcl1 Noxa PPI: 14; 14-3-3 Bad inh: -12; Mcl-1 Bim block: -3; p47phox inh: -11; Mcl1 Bid PPI: 5

Results for CCN(CC)S(=O)(=O)c1ccc(OC(C)C)c(NC(=O)c2c3c(nc4ccccc24)CCN(Cc2ccccc2)C3)c1 ?
Mcl1 Noxa PPI: 0; 14-3-3 Bad inh: 19; Mcl-1 Bim block: -2; p47phox inh: -31; Mcl1 Bid PPI: -10

What do the screens show for `CCCC1COC(Cn2cncn2)(c2ccc(C)cc2)O1` (stereo not drawn)?
Mcl1 Noxa PPI: -9; 14-3-3 Bad inh: 88*; Mcl-1 Bim block: 5; p47phox inh: -4; Mcl1 Bid PPI: -25

Results for O=C1COc2ccc(N3C(=O)C=CC3=O)cc2N1 ?
Mcl1 Noxa PPI: 57*; 14-3-3 Bad inh: -1; Mcl-1 Bim block: -3; p47phox inh: -3; Mcl1 Bid PPI: -35

Results for C/C(=N\NC(=O)Cn1nc(C)c([N+](=O)[O-])c1C)c1ccc(Cl)s1 ?
Mcl1 Noxa PPI: 21; 14-3-3 Bad inh: 1; p47phox inh: -3; Mcl1 Bid PPI: -21

What do the screens show for `CCOc1ccc(-n2nc3c(SCCN4CCCC4)nnc(C)c3c2C)cc1`?
Mcl1 Noxa PPI: 1; 14-3-3 Bad inh: 11; Mcl-1 Bim block: -8; p47phox inh: -9; Mcl1 Bid PPI: -12

Results for O=C(CSc1nnc2c3ccccc3c3ccccc3c2n1)Nc1ccccc1 ?
Mcl1 Noxa PPI: 13; 14-3-3 Bad inh: -12; Mcl-1 Bim block: -3; p47phox inh: -168; Mcl1 Bid PPI: -51

What do the screens show for `COc1ccc(S(=O)(=O)c2c(N)n(Cc3ccco3)c3nc4ccccc4nc23)cc1`?
Mcl1 Noxa PPI: 57*; 14-3-3 Bad inh: -2; Mcl-1 Bim block: 1; p47phox inh: -55; Mcl1 Bid PPI: 2

Results for COc1ccc(N/N=C(/C(C)=O)N2CCCc3ccccc32)cc1 ?
Mcl1 Noxa PPI: -1; 14-3-3 Bad inh: -1; p47phox inh: 0; Mcl1 Bid PPI: -14

How did CCN(CC)CCNC(=O)/C(=C/c1cn(C)c2ccccc12)NC(=O)c1ccc(OC)c(OC)c1 do in these assays?
Mcl1 Noxa PPI: 3; 14-3-3 Bad inh: -7; p47phox inh: -12; Mcl1 Bid PPI: 95*

How did O=C(CC(C(=O)O)P(=O)(c1ccccc1)c1ccccc1)c1ccccc1 (stereo not drawn) do in these assays?
Mcl1 Noxa PPI: -10; 14-3-3 Bad inh: -1; Mcl-1 Bim block: 0; p47phox inh: -3; Mcl1 Bid PPI: -3

How did CCOC(=O)C1=C(CSc2nc(C)ccc2C#N)OC(N)=C(C#N)C1c1cccc(OC)c1OC (stereo not drawn) do in these assays?
Mcl1 Noxa PPI: 19; 14-3-3 Bad inh: 4; Mcl-1 Bim block: -2; p47phox inh: -43; Mcl1 Bid PPI: 12

What do the screens show for `CC(=O)Nc1ccc(S(=O)(=O)Nc2nc3ccccc3nc2Nc2ccc(N)cc2)cc1`?
Mcl1 Noxa PPI: 58*; 14-3-3 Bad inh: 0; p47phox inh: -2; Mcl1 Bid PPI: -145

How did Cc1cccc(NC(=O)CSc2nnc(-c3ccco3)c(-c3ccco3)n2)c1 do in these assays?
Mcl1 Noxa PPI: 96*; 14-3-3 Bad inh: 20; Mcl-1 Bim block: -1; p47phox inh: -2; Mcl1 Bid PPI: -18

Results for O=[N+]([O-])c1cccc(N/N=C/c2cccc3ccccc23)c1 ?
Mcl1 Noxa PPI: 59*; 14-3-3 Bad inh: 11; Mcl-1 Bim block: -2; p47phox inh: -3; Mcl1 Bid PPI: -13

Results for Cc1ccc(COc2cccc3c2CCN(Cc2ccc(F)cc2)C3=O)cc1 ?
Mcl1 Noxa PPI: 12; 14-3-3 Bad inh: 4; Mcl-1 Bim block: -3; p47phox inh: -18; Mcl1 Bid PPI: 54*

What do the screens show for `CC(C)c1ccc(S(=O)(=O)/N=C2/C=C(Sc3ncn[nH]3)C(=O)c3ccccc32)cc1`?
Mcl1 Noxa PPI: 105*; 14-3-3 Bad inh: 79*[fluorescence artefact?]; Mcl-1 Bim block: 27; p47phox inh: 50*; Mcl1 Bid PPI: 49

What do the screens show for `COc1ccc(C(c2nnnn2C2CCCC2)N2CCc3ccccc3C2)cc1OC` (stereo not drawn)?
Mcl1 Noxa PPI: 29; 14-3-3 Bad inh: 67; Mcl-1 Bim block: 1; p47phox inh: 0; Mcl1 Bid PPI: -27

How did COC(=O)C1=C(C)C(c2ccc(OC)cc2OC)NC(=O)N1 (stereo not drawn) do in these assays?
Mcl1 Noxa PPI: 4; 14-3-3 Bad inh: -4; Mcl-1 Bim block: 3; p47phox inh: 4; Mcl1 Bid PPI: 65*

Compound activity: PubChem, several laboratories
